Data from PubChem BioAssay.
Activity calls are given as the source filed them.

Tests used:
[1] = small molecules captured by biotinylated probe aFSTL3 – biochemical, small-molecule microarray, fluorescence 635/667, stem cell growth factor project, primary screen (AID 1064); conditions: higher = more signal;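 further: measures binding of the biotinylated anti-FSTL3 antibody to printed compounds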
[2] = binders from COS7 lysate, DM2A8 probe, primary screen, torsin A project, cell lysate, small-molecule microarray, fluorescence 635/667 (AID 1065); conditions: higher = more signal, COS7 lysate expressing mutant human TOR1A
[3] = small molecules captured by biotinylated probe aFGF2 – biochemical, small-molecule microarray, fluorescence 635/667, stem cell growth factor project, primary screen (AID 1067); conditions: higher = more signal;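 further: measures binding of biotinylated aFGF2 protein to printed compounds on slides; z-score merges feature fluorescence and signal-to-noise across triplicate slides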
[4] = small molecules captured by biotinylated probe aFGF10 – biochemical, small-molecule microarray, fluorescence 635/667, stem cell growth factor project, primary screen (AID 1071); conditions: higher = more signal;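 further: score merges 667 nm spot intensity and signal to noise from triplicate slides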
[5] = target: Neurogenic locus notch homolog protein 2 (Homo sapiens) (UniProt Q04721); test: small molecules binding Notch2 protein – biochemical, small-molecule microarray, 635 nm fluorescence, stem cell growth factors, primary screen (AID 1073); conditions: higher = more signal
[6] = target: Pro-neuregulin-1, membrane-bound isoform (Homo sapiens) (UniProt Q02297); test: small molecules binding neuregulin-1 protein – biochemical, small-molecule microarray, fluorescence 635/667, psychiatric disease protein project, primary screen (AID 1075); conditions: NRG1 binding, 635 nm fluorescence, higher = more signal;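 further: score combines 667 nm spot fluorescence with signal to noise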
[7] = test system: Neuregulin-1 EGF-like domain; test: small molecules binding NRG1 EGF domain – biochemical, small-molecule microarray, 635 nm fluorescence, primary screen (AID 1081); conditions: higher = more signal;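 further: binding of the protein to compounds printed on small-molecule microarray slides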
[8] = FRG1 expression reporter modulators in myotubes – cell-based, C2C12 myotubes, firefly/Renilla luciferase, luminescence, FRG1 inhibition for FSHD, primary screen (AID 1084); conditions: FRG1 promoter luciferase, higher = more signal, called active from +8 up or from −8 down
[9] = small molecules captured by biotinylated probe aFST – biochemical, small-molecule microarray, fluorescence 635/667, stem cell growth factor project, primary screen (AID 1086); conditions: higher = more signal;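 further: score merges 667 nm fluorescence with signal-to-noise of each printed compound spot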
[10] = binders of probe aHhip on microarray, primary screen, stem cell growth factor project, biochemical, small-molecule microarray, fluorescence 635/667 (AID 1087); conditions: higher = more signal;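 further: score merges spot fluorescence at 667nm with spot signal to noise ratio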
[11] = test system: PRMT1 (protein arginine N-methyltransferase 1); test: small molecules binding arginine methyltransferase PRMT1 – biochemical, small-molecule microarray, 635 nm fluorescence, primary screen (AID 1088); conditions: higher = more signal;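 further: binding of Prmt1 protein to compounds spotted on small-molecule microarray slides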
[12] = growth effects on S. cerevisiae YJM789 – YJM789 clinical isolate, OD600, 24 h, basal, primary screen (AID 1089); conditions: higher = more signal, called active from +8 up or from −8 down;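 further: growth of clinical yeast isolate S. cerevisiae YJM 789 seeded 1000 cells per well; test concentration not given here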
[13] = S. pombe growth modifiers, basal conditions – strain 972, OD600, 24 h, no modulator, primary screen (AID 1090);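 further: basal condition with compound alone and no growth modifier present; test concentration not given here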; conditions: S. pombe 972 growth, higher = more signal, called active from +8 up or from −8 down
[14] = budding yeast growth modifiers under rapamycin – strain BY4716, OD600, 96 h, primary screen (AID 1091); further: test concentration not given here; conditions: S. cerevisiae BY4716 + rapamycin, higher = more signal, called active from +8 up or from −8 down
[15] = target: Torsin-1A-interacting protein 2 (Homo sapiens) (UniProt Q8NFQ8); test: small molecules binding lysate-expressed LULL1 – cell lysate, human LULL1 lysate, 635/667 nm fluorescence, primary screen (AID 1092); conditions: small-molecule microarray, hLULL1 lysate binding, 635 nm fluorescence; higher = more signal;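 further: probe is lysate of COS7 cells overexpressing human LULL1; score merges per-feature 667 nm fluorescence with signal-to-noise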
[16] = optical density change of DRC41 E. coli – strain DRC41, OD650, 24 h, E. coli filamentation project, primary screen (AID 1093);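 further: MC1000 strain lacking acrAB efflux and sulA so SOS filamentation is blocked; test concentration not given here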; conditions: E. coli DRC41 growth, higher = more signal, called active from +8 up or from −8 down
[17] = probe aLefty2 binding to arrayed compounds – biochemical, biotinylated probe, 635/667 nm fluorescence, primary screen (AID 1094); conditions: small-molecule microarray, higher = more signal;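 further: score merges spot fluorescence near 667 nm with spot signal-to-noise ratio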
[18] = test system: Noggin (protein binding on small-molecule microarray); test: small molecules binding Noggin protein – biochemical, 635/667 nm fluorescence, primary screen (AID 1095); conditions: 635 nm fluorescence, higher = more signal;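 further: score merges 667 nm feature fluorescence with signal to noise over triplicate slides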
[19] = target: Neurogenic locus notch homolog protein 3 (Homo sapiens) (UniProt Q9UM47); test: small molecules binding NOTCH3 protein – biochemical, 635/667 nm fluorescence, primary screen (AID 1096); conditions: small-molecule microarray, 635 nm fluorescence, higher = more signal
[20] = probe aEGFR binding to arrayed compounds – biochemical, biotinylated probe, 635/667 nm fluorescence, primary screen (AID 1097); conditions: small-molecule microarray, higher = more signal;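 further: probe is a biotinylated anti-EGFR antibody binding compounds printed on slides; score combines fluorescence near 667 nm and signal to noise of each spot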

Neurogenic locus notch homolog protein 2 (Homo sapiens), sequence (Q04721 whole entry, looked up, canonical isoform): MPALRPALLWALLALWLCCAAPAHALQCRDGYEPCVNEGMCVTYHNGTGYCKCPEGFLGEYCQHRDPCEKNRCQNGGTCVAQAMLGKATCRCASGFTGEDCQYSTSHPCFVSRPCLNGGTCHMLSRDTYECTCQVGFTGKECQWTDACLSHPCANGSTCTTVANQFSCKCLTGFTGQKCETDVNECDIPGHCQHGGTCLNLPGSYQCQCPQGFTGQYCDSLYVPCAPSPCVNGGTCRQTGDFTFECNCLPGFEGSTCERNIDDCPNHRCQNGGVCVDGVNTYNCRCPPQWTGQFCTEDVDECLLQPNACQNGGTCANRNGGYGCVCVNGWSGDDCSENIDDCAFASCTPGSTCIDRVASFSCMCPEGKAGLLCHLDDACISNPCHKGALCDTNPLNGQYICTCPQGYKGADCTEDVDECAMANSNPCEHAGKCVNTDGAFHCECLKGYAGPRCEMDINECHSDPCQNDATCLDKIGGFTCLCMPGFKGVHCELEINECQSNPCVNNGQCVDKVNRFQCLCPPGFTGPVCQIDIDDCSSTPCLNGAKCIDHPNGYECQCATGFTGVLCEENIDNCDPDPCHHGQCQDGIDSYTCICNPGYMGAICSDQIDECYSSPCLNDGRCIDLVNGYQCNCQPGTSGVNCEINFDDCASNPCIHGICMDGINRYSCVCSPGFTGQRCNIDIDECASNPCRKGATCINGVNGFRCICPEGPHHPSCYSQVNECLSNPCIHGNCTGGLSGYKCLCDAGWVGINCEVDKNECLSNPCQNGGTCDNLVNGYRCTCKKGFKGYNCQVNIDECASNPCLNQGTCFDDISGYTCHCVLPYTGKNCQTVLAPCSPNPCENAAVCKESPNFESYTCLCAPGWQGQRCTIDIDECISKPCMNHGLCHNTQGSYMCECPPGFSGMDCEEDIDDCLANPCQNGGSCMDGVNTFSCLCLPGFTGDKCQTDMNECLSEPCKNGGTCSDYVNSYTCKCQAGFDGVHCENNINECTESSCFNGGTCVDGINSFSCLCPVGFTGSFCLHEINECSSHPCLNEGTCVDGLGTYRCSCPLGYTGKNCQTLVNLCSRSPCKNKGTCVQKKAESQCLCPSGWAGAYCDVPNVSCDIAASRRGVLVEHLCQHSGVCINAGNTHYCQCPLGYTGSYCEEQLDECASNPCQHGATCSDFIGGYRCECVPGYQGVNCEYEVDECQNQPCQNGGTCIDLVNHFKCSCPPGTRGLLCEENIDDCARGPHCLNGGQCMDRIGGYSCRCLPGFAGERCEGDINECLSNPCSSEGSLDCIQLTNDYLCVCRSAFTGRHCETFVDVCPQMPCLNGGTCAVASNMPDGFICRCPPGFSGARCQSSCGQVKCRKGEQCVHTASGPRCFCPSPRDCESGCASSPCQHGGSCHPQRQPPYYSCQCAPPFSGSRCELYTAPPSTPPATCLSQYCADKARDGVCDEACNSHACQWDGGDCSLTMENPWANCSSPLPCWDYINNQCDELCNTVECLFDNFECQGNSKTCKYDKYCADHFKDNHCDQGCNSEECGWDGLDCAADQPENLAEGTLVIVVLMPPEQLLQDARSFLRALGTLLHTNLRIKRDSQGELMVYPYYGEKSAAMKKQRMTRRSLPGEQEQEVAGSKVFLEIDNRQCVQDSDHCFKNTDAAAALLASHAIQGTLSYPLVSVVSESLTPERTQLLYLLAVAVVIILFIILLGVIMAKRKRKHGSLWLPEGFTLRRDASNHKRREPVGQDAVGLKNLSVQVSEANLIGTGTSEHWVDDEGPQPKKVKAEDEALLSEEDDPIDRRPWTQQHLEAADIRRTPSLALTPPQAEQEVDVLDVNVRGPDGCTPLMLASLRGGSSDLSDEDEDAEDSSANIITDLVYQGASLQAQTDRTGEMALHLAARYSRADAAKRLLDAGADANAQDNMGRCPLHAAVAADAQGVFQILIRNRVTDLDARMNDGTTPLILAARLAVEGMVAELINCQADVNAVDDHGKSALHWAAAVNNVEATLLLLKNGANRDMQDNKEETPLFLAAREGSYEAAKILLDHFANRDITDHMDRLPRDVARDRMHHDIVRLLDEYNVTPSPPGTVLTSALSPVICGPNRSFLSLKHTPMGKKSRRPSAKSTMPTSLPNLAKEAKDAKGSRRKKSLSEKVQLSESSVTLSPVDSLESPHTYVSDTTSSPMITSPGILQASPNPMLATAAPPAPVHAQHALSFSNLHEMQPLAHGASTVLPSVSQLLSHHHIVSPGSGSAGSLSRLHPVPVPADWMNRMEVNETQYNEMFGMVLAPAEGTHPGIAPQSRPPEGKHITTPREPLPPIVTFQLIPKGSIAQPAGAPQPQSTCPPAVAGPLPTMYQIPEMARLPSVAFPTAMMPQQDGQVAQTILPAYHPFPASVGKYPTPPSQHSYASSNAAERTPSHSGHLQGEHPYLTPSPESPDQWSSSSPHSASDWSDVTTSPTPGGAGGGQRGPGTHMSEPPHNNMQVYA
Torsin-1A-interacting protein 2 (Homo sapiens), sequence (Q8NFQ8 whole entry, looked up): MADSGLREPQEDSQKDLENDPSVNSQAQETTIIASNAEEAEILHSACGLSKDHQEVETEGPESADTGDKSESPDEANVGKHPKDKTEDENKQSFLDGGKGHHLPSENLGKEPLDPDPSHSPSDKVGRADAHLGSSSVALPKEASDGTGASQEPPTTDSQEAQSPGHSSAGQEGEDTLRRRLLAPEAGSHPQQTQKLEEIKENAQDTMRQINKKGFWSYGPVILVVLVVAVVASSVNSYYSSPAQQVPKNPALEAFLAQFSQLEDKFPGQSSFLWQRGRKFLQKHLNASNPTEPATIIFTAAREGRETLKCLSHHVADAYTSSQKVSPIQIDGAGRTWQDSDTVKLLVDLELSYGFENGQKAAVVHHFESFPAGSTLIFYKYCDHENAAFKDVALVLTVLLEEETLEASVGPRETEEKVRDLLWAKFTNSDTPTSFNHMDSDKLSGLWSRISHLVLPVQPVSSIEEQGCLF
Pro-neuregulin-1, membrane-bound isoform (Homo sapiens), sequence (Q02297 whole entry, looked up, the tested form may be a part, canonical isoform): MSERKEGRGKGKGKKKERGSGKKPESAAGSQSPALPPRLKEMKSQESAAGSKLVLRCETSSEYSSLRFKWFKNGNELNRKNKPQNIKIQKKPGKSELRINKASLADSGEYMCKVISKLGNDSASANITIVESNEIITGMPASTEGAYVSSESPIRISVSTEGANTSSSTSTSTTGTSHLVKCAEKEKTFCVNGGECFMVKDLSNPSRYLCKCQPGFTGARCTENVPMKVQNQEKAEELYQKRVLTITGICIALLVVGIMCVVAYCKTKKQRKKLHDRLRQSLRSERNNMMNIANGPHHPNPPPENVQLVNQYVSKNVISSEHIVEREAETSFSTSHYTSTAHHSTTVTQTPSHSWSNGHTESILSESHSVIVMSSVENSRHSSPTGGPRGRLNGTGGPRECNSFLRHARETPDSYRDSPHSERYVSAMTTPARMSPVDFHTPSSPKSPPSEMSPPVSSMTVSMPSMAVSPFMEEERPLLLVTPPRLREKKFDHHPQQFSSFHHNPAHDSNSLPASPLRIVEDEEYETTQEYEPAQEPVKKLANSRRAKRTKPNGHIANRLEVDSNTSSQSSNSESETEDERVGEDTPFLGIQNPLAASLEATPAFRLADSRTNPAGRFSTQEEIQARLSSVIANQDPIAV

| Structure (SMILES) | composite z-score [1] | composite z-score [2] | composite z-score [3] | composite z-score [4] | composite z-score [5] | composite z-score [6] | composite z-score [7] | z-score [8] | composite z-score [9] | composite z-score [10] | composite z-score [11] | z-score [12] | z-score [13] | z-score [14] | composite z-score [15] | z-score [16] | composite z-score [17] | composite z-score [18] | composite z-score [19] | composite z-score [20] |
| --- | --- | --- | --- | --- | --- | --- | --- | --- | --- | --- | --- | --- | --- | --- | --- | --- | --- | --- | --- | --- |
| COc1ccc(OC[C@@H]2CC3[C@@H](c4ccc(Br)cc4)[C@H](C)CC[C@H]3C(=O)O2)cc1 (stereo not given in full) | -0.416 | 0.138 | -0.142 | 0.0248 | 0.407 | 0.093 | -0.216 | -0.321 (inactive) | 0.204 | -0.0645 | 0.112 | -0.251 (inactive) | -2.64 (inactive) | 0.0176 (inactive) | 0.82 | -0.145 (inactive) | -0.158 | 0.991 | 0.509 | -0.159 |
| COC(=O)CC=C[C@@H](C)[C@@H](C=NOC[C@@H](O)COCc1ccco1)NS(=O)(=O)c1ccc(C)cc1 | -0.568 | 0.9 | -0.162 | -0.28 | -0.572 | -0.767 | -0.929 | 0.184 (inactive) | -0.0225 | -0.0237 | 0.0315 | 0.0457 (inactive) | 1.02 (inactive) | 0.0521 (inactive) | -1.12 | 0.835 (inactive) | -0.202 | 0.704 | -0.834 | -0.195 |
| CC[C@@H](c1ccccc1)n1c(=O)n2n(c1=O)[C@H]1[C@H](O)[C@@H]3O[C@@H]3C(=NOCc3ccccc3)[C@H]1CC2 | 0.83 | 0.374 | -0.172 | 0.0913 | 0.57 | 0.834 | 0.504 | 2.67 (inactive) | -0.0575 | -0.13 | -0.454 | 0.183 (inactive) | -1.17 (inactive) | 0.191 (inactive) | 0.786 | -0.866 (inactive) | -0.132 | 1.3 | 0.81 | -0.0824 |
| C[C@@H]1CC[C@@H](C(=O)O)N[C@H]1c1cccc(N2CCOCC2)c1 | -0.406 | 0.179 | -0.0428 | 0.268 | 0.887 | 0.0719 | 0.251 | -1.79 (inactive) | 0.253 | -0.134 | -0.618 | 0.395 (inactive) | -0.623 (inactive) | -0.591 (inactive) | 0.879 | 1.64 (inactive) | -0.106 | 0.377 | 0.597 | -0.106 |
| O=C1C[C@@H](O)[C@@H](O)[C@@H]2[C@@H]3C(=O)N(C4CCCCC4)C(=O)[C@@H]3CC[C@@H]12 | -0.371 | 0.159 | -0.0113 | 0.394 | 0.334 | 1.05 | 0.546 | 0.129 (inactive) | 0.0535 | -0.0237 | 0.607 | 0.93 (inactive) | -0.509 (inactive) | -0.149 (inactive) | 0.905 | 0.536 (inactive) | -0.137 | 0.354 | 0.57 | -0.0921 |
| CC(C)=CCCC(C)=CCON=C1C[C@@H](O)[C@@H](O)[C@@H]2[C@@H]3C(=O)N(Cc4ccc5c(c4)OCO5)C(=O)[C@@H]3CC[C@@H]12 | -0.316 | -0.777 | -0.241 | 0.31 | 0.397 | 0.364 | 0.974 | 0.397 (inactive) | 0.396 | -0.0618 | 1.54 | 0.0718 (inactive) | 1.03 (inactive) | -0.864 (inactive) | 2.06 | 0.813 (inactive) | 0.0478 | 0.837 | 0.983 | -0.0432 |
| COc1ccc(COC(=O)NN=C2C[C@@H](O)[C@@H](O)[C@@H]3[C@@H]4C(=O)N(C(C)(C)C)C(=O)[C@@H]4CC[C@@H]23)cc1 | -0.31 | 1.1 | -0.0243 | 0.568 | 1.14 | 0.173 | 0.644 | 1.24 (inactive) | 0.413 | -0.204 | 1.16 | -1.26 (inactive) | -0.573 (inactive) | -0.731 (inactive) | 0.515 | 1.09 (inactive) | -0.005 | 0.0364 | 1.02 | -0.03 |
| COC(=O)[C@H](C)NC(=O)CCC1CC(OC(=O)NCc2ccc3c(c2)OCO3)CC2(CCCC(COC(=O)NCCCN3CCCC3=O)O2)O1 (stereo not given in full) | -0.869 | 0.62 | -0.0397 | 0.469 | 0.829 | 0.357 | 1.04 | -0.787 (inactive) | 1.3 | 0.0373 | 1.45 | 0.395 (inactive) | 0.642 (inactive) | 0.502 (inactive) | 0.908 | -0.223 (inactive) | -0.155 | 0.424 | 1.1 | -0.0128 |
| C[C@@H]1CC[C@H]2C(=O)O[C@@H](COc3ccc(C(C)(C)C)cc3)CN2[C@H]1c1ccc(Br)cc1 | -0.348 | 0.0745 | -0.103 | 0.085 | -0.0477 | 0.101 | -0.4 | 0.732 (inactive) | 0.153 | -0.16 | 0.76 | 0.267 (inactive) | -0.0416 (inactive) | -0.264 (inactive) | 0.456 | 0.113 (inactive) | -0.159 | 0.307 | -0.288 | -0.0326 |
